Assay results from PubChem BioAssay (Tox21).
Inconclusive results are not listed. A call without a number means that no potency is given here. Calls of active or inactive are those of the source. Unless noted, calls follow the shape of the dose curve; as a rule, active = well fitted curve in the direction sought with a large enough effect in the repeat runs; inconclusive = weak or mixed curves; inactive = no such curve, though single readings can be large; an effect the other way counts as inactive or inconclusive.

Experiments:
[1] = biological target: Thyrotropin receptor (Homo sapiens) (UniProt P16473); assay: qHTS assay to identify small molecule antagonists of the thyroid stimulating hormone receptor (TSHR) signaling pathway (AID 1259385; calls by dose curve; also: nearly all actives have a fitted effect of over 20% in size)
Chain of Thyrotropin receptor (Homo sapiens) (P16473 whole entry, looked up): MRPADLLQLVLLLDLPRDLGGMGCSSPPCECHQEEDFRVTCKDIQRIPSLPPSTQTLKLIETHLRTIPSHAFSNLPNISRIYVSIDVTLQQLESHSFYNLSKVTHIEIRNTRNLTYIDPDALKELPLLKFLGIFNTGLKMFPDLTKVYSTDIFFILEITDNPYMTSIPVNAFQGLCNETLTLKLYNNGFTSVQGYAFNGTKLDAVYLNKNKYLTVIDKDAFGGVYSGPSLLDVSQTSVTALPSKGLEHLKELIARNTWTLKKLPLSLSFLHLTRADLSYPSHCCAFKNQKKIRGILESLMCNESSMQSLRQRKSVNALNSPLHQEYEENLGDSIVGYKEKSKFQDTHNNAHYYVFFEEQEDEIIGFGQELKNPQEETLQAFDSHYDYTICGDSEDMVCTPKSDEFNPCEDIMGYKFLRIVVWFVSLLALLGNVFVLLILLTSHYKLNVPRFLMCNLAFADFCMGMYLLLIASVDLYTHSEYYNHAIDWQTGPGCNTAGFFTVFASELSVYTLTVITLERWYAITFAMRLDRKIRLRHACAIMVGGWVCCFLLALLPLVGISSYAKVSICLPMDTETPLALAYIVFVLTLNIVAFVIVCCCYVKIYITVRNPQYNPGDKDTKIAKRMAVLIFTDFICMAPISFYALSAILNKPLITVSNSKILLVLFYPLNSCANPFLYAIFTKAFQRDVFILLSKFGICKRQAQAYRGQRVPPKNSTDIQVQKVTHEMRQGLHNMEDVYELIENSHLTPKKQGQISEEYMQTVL
Method in brief: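 TSHR-HEK293 cells (800/well) plated 18 h, then compounds with Ro20-1724 and TSH at 1.5 ng/mL final, 30 min at room temperature. cAMP quantified by HTRF (cAMP-d2/anti-cAMP-cryptate, 1 h); 15 concentrations in triplicate.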

[2] = biological target: Progesterone receptor (Homo sapiens) (UniProt P06401); assay: qHTS assay to identify small molecule antagonists of the progesterone receptor (PR) signaling pathway (AID 1346795; active = well fitted inhibition curve with a large enough effect in the signal ratio in the repeat runs, not every such curve was filed as active; the % refers to the signal ratio; also: potency is read from the fitted curve at half-maximal effect)
Chain of Progesterone receptor (Homo sapiens) (P06401 whole entry, looked up): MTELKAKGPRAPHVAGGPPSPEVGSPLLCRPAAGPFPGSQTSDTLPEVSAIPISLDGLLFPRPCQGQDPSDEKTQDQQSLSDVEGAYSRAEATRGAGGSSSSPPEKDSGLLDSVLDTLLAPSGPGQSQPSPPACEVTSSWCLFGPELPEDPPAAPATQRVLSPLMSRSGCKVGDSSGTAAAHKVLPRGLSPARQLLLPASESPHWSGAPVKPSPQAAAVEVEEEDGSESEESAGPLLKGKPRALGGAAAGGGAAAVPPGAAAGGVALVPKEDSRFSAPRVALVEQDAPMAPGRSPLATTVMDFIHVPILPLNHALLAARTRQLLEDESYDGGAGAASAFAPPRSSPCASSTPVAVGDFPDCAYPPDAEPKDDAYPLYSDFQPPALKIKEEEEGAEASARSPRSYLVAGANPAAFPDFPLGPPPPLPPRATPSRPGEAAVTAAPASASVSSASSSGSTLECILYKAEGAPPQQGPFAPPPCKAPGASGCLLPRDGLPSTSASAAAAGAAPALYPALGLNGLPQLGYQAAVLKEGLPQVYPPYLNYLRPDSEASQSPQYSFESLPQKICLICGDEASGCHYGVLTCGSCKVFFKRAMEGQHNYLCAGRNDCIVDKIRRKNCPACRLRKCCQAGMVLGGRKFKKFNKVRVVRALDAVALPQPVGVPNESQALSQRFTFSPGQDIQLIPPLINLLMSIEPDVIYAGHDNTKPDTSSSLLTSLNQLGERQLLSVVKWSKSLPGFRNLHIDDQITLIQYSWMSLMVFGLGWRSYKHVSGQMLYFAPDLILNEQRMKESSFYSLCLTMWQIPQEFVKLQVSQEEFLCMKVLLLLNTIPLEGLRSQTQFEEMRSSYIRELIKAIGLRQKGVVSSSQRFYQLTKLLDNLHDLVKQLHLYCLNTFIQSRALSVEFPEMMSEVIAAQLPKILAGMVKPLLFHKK
Method in brief: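 PR-UAS-bla HEK293T cells with beta-lactamase reporter under UAS control, in 2% charcoal-stripped FBS, treated with compounds plus 1 nM promegestone (R5020, final) for 16 hr at 37C. Read-out: FRET beta-lactamase substrate fluorescence after 2 hr at room temperature.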

[3] = qHTS assay to identify small molecule antagonists of the progesterone receptor (PR) signaling pathway - cell viability counter screen (AID 1346798); also: nearly all actives have a fitted effect of over 50% in size; also: potency is read from the fitted curve at half-maximal effect
Method in brief: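 PR-UAS-bla HEK293T cells, 3,000/well in 2% charcoal-stripped FBS medium, dosed with compounds plus R5020 agonist and incubated 16 h at 37C. Viability then measured in the same wells by CellTiter-Glo luminescence after 30 min at RT.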

[4] = qHTS assay to identify small molecule agonists of the progesterone receptor (PR) signaling pathway - cell viability counter screen (AID 1346799; calls by dose curve; also: nearly all actives have a fitted effect of over 45% in size; also: potency is read from the fitted curve at half-maximal effect)
Method in brief: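 Counter screen in the PR-UAS-bla HEK293T wells (2% charcoal-stripped FBS, 16 h compound exposure at 37 C) after the bla read. CellTiter-Glo added, 30 min at room temperature, luminescence read as cell viability.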

[5] = qHTS assay to identify small molecule antagonists of the TGF-beta/Smad signaling pathway - cell viability counter screen (AID 1346824); also: nearly all actives have a fitted effect of over 50% in size; also: potency is read from the fitted curve at half-maximal effect
Method in brief: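 SBE-bla HEK 293T cells, incubated overnight, then compound plus 0.25 ng/mL TGF-beta1 (stock added) for 5 hr at 37 C. Viability was read in the same wells by CellTiter-Glo luminescence after 30 min at room temperature.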

[6] = qHTS assay to identify small molecule agonists of the TGF-beta/Smad signaling pathway - cell viability counter screen (AID 1346829); also: nearly all actives have a fitted effect of over 45% in size; also: potency is read from the fitted curve at half-maximal effect
Method in brief: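 CellTiter-Glo luminescence readout; SBE-bla HEK 293T cells, overnight plating, compound 5 hr at 37 C/5% CO2, then bla substrate 2 hr RT, then CellTiter-Glo 30 min RT.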

[7] = qHTS assay to identify small molecule agonists of the TGF-beta/Smad signaling pathway (AID 1346859; active = well fitted activation curve with a large enough effect in the signal ratio in the repeat runs, not every such curve was filed as active; the % refers to the signal ratio; also: series mostly up to about 77 µM)
Method in brief: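 SBE-bla HEK293T cells plated overnight, then compound exposure for 5 h at 37 C. Beta-lactamase reporter read with LiveBLAzer B/G FRET substrate after 2 h at room temperature, fluorescence at 405 nm excitation, 460/530 nm emission.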

[8] = biological target: Thyrotropin-releasing hormone receptor (Homo sapiens) (UniProt P34981); assay: qHTS assay to identify small molecule antagonists of the thyrotropin-releasing hormone receptor (TRHR) signaling pathway (AID 1346877; active = well fitted inhibition curve with a large enough effect in the repeat runs, not every such curve was filed as active; also: potency is read from the fitted curve at half-maximal effect)
Chain of Thyrotropin-releasing hormone receptor (Homo sapiens) (P34981 whole entry, looked up): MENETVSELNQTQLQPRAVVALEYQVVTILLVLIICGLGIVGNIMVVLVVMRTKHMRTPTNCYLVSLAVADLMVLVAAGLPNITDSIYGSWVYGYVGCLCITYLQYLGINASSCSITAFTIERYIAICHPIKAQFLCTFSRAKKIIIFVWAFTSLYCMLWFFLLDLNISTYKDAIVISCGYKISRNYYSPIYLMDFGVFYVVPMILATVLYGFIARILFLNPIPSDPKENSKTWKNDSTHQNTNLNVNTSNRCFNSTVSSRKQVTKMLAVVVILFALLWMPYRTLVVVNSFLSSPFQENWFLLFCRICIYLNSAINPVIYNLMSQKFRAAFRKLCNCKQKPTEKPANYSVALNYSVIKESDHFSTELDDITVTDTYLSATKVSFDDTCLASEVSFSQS
Method in brief: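 Human TRHR in HEK293 cells; inhibition of the intracellular calcium rise triggered by 1 nM TRH was followed by fluorescence over 3 min. Compounds were run at 15 concentrations, three replicates each.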

[9] = biological target: Thyrotropin-releasing hormone receptor (Homo sapiens) (UniProt P34981); assay: qHTS assay to identify small molecule agonists of the thyrotropin-releasing hormone receptor (TRHR) signaling pathway (AID 1346891; calls by dose curve; also: series mostly up to about 58 µM)
Method in brief: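 HEK293 cells expressing TRHR plated 18 h at 37 C/5% CO2, calcium dye-loaded 2 h at 37 C, then compound added (agonist mode); kinetic calcium fluorescence read 3 min at 1 s intervals; 15 concentrations in triplicate.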

[10] = Caspase-3/7 induction in HepG2 cells by small molecules, qHTS assay (AID 1346978); also: nearly all actives have a fitted effect of over 15% in size
Method in brief: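 Wild-type HepG2 cells, 2,000/well, settled 5 hr at 37 C and 5% CO2, then compound-treated for 17 hr; caspase-3/7 activity read by luminescent Caspase-Glo 3/7 after 30 min at room temperature.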

[11] = biological target: Nuclear receptor subfamily 1 group I member 2 (Homo sapiens) (UniProt O75469); assay: Human pregnane X receptor (PXR) small molecule agonists, qHTS assay (AID 1346982); also: nearly all actives have a fitted effect of over 35% in size; also: potency is read from the fitted curve at half-maximal effect
Chain of Nuclear receptor subfamily 1 group I member 2 (Homo sapiens) (O75469 whole entry, looked up): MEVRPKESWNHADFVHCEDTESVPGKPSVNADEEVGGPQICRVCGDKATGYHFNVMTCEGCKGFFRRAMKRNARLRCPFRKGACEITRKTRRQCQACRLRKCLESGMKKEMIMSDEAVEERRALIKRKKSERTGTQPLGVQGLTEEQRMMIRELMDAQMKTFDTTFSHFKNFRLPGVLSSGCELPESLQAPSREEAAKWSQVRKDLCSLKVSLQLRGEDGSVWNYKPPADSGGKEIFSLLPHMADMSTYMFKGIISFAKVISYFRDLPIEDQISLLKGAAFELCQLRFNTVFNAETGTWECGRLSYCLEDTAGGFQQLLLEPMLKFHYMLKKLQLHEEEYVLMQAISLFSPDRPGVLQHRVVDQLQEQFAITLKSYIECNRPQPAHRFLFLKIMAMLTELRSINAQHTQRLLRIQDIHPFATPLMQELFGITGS
Method in brief: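 After plating in 5% charcoal-stripped FBS and a 5 hr rest, PXR-Luc HepG2 cells received compounds in DMSO. Following 24 hr at 37 C, ONE-Glo was added and light output read.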

[12] = qHTS assay to identify small molecule agonists of the estrogen receptor alpha (ER-alpha) signaling pathway in the presence of an antagonist - cell viability counter screen (AID 1259386);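 also: series mostly up to about 92 µM; cells exposed to compounds for 22 h at 37 °C before the viability read; nearly all actives have a fitted effect of over 30% in size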
Method in brief: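 Steps: 5-day stripped-FBS culture; seed and incubate 24hr; add ICI-182,780 (10.0nM final); pin 15-point compound titration; incubate 22hr at 37C; add CellTiter-Fluor at 21hr; read fluorescence.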

[13] = biological target: Progesterone receptor (Homo sapiens) (UniProt P06401); assay: qHTS assay to identify small molecule agonists of the progesterone receptor (PR) signaling pathway (AID 1346784; calls by dose curve; also: nearly all actives have a fitted effect of over 30% in size)
Method in brief: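 PR-UAS-bla HEK 293T cells (beta-lactamase reporter under UAS) in 2% charcoal-stripped FBS, dosed with 23 nL compound after 6 hr, incubated 16hr at 37C. LiveBLAzer B/G FRET substrate added, fluorescence read after 2 hours.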

[14] = Human pregnane X receptor (PXR) small molecule agonists, qHTS cell viability counter screen (AID 1346977); also: nearly all actives have a fitted effect of over 50% in size; also: potency is read from the fitted curve at half-maximal effect
Method in brief: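 PXR-Luc HepG2 cells (2,000/well, 5% charcoal-stripped FBS) preincubated 5 hr, then exposed to compounds 24 hr at 37 C. Viability read in the same wells by CellTiter-Fluor fluorescence, reagent added at 23 hr, 1 hr incubation.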

[15] = Caspase-3/7 induction in CHO-K1 cells by small molecules, qHTS assay (AID 1346980); also: nearly all actives have a fitted effect of over 15% in size
Method in brief: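 Wild-type CHO-K1 cells exposed to compounds for 17hr at 37 C, 5% CO2. Caspase-3/7 activity then measured by Caspase-Glo 3/7 luminescence after 30min at room temperature.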

[16] = biological target: Nuclear receptor subfamily 1 group I member 2 (Rattus norvegicus) (UniProt Q9R1A7); assay: Rat pregnane X receptor (rPXR) activation by small molecules, qHTS assay (AID 1346983); conditions: rPXR luciferase reporter cells, One-Glo luminescence, 24 h; max activation: hits give high values; also: potency is read from the fitted curve at half-maximal effect; nearly all actives have a fitted effect of over 20% in size
Chain of Nuclear receptor subfamily 1 group I member 2 (Rattus norvegicus) (Q9R1A7 whole entry, looked up): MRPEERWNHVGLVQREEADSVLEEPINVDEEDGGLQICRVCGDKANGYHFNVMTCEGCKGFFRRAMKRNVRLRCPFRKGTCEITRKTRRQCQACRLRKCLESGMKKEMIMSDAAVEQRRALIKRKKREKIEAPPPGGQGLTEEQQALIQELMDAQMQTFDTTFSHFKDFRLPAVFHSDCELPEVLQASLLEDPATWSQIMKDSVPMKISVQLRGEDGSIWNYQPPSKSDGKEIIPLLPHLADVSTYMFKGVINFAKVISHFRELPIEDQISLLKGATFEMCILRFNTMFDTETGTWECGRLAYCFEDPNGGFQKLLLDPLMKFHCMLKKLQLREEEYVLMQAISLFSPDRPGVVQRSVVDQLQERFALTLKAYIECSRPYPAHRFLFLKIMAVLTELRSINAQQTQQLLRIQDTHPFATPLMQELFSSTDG
Method in brief: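 Cell-based rPXR activation assay: rPXR cells, 2,000 per well, rested 5hr at 37 C, then exposed to compounds in DMSO for 24 hr at 37 C. Luciferase activity read by One-Glo luminescence after 30 min at room temperature.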

[17] = biological target: Nuclear receptor subfamily 1 group I member 2 (Homo sapiens) (UniProt O75469); assay: Human pregnane X receptor (PXR) activation by small molecules, qHTS assay (AID 1346985); also: potency is read from the fitted curve at half-maximal effect; nearly all actives have a fitted effect of over 40% in size
Method in brief: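 DPX-2 cells (HepG2 co-transfected with a PXR response element and a CYP3A4-promoter luciferase construct) were seeded at 2,000 per well, rested 5 hr at 37C, then exposed to DMSO-dissolved compounds for 24 hr. Activation was read as luciferase luminescence.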

[18] = Caspase-3/7 induction in CHO-K1 cells by small molecules, qHTS cell viability counter screen (AID 1346979); also: nearly all actives have a fitted effect of over 35% in size
Method in brief: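 Wild-type CHO-K1 cells (1,500/well) treated with compound after 5 h plating; after 16 h at 37C, viability read as CellTiter-Fluor fluorescence following 1 h reagent incubation, in the same wells as the caspase read.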

[19] = Caspase-3/7 induction in HepG2 cells by small molecules, qHTS cell viability counter screen (AID 1346981); also: series mostly up to about 92 µM; nearly all actives have a fitted effect of over 30% in size
Method in brief: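 The parent HepG2 line is plated at 2,000 cells per well and rested 5 hr before compound pinning from DMSO stocks. Following a 16-hr treatment at 37 C, a fluorogenic live-cell substrate (CellTiter-Fluor) reports viability after 1 hr.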

[20] = biological target: Nuclear receptor subfamily 1 group I member 2 (Homo sapiens) (UniProt O75469); assay: CYP3A4 induction through human pregnane X receptor (PXR) by small molecules, qHTS assay (AID 1346984); also: nearly all actives have a fitted effect of over 40% in size
Method in brief: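 Human PXR activation is tracked via CYP3A4 promoter-luciferase in DPX-2 (HepG2) cells. Compounds treat cells for 24hr at 37C, and luminescence is read after One-Glo.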

SMILES | Potency [1] | Potency [2] | Potency [3] | Potency [4] | Potency [5] | Potency [6] | outcome [7] | Potency [8] | Potency [9] | Potency [10] | Potency [11] | Potency [12] | Potency [13] | Potency [14] | Potency [15] | Potency [16] | Potency [17] | Potency [18] | Potency [19] | Potency [20]
IC(I)=C(I)I | inactive | 17.2 µM (active) | 27.3 µM (active) | 27.3 µM (active) | 43.6 µM (active) | 43.6 µM (active) | inactive | 1.2 µM (active) | inactive | inactive | 4.86 µM (active) | – | – | – | – | – | – | – | – | –
O=C1CN=C(c2ccccc2)c2cc(Cl)ccc2N1CC1CC1 | – | 11.4 µM (active) | – | – | inactive | inactive | inactive | inactive | inactive | inactive | 25.5 µM (active) | inactive | inactive | inactive | inactive | 11.2 µM (active) | 2 µM (active) | – | – | –
O=C(CBr)OCc1ccccc1 | – | inactive | inactive | – | inactive | inactive | inactive | inactive | inactive | inactive | inactive | inactive | inactive | – | inactive | – | – | inactive | inactive | –
O=C(OC1CCCCC1)c1ccccc1C(=O)OC1CCCCC1 | inactive | 16.2 µM (active) | inactive | – | – | inactive | inactive | inactive | inactive | inactive | 5.74 µM (active) | – | – | – | inactive | – | – | – | – | –
CN1C[C@H](CNC(=O)OCc2ccccc2)C[C@@H]2c3cccc4c3c(cn4C)C[C@H]21 | – | inactive | – | – | inactive | inactive | inactive | inactive | inactive | inactive | inactive | inactive | inactive | 26.6 µM (active) | – | – | – | – | – | –
CCOP(=O)(OCC)O/C(=C/Cl)c1ccc(Cl)cc1Cl | – | 10.9 µM (active) | inactive | – | inactive | – | inactive | inactive | inactive | inactive | 4.86 µM (active) | inactive | inactive | – | inactive | 14.1 µM (active) | 3.98 µM (active) | – | – | inactive
NS(=O)(=O)C(F)(F)C(F)(F)C(F)(F)C(F)(F)C(F)(F)C(F)(F)C(F)(F)C(F)(F)F | inactive | – | 9.69 µM (active) | inactive | inactive | inactive | inactive | inactive | inactive | inactive | – | – | – | – | inactive | – | – | inactive | – | –
NC(=O)CI | – | inactive | inactive | inactive | inactive | inactive | inactive | inactive | inactive | inactive | 69.1 µM (active) | inactive | inactive | – | inactive | – | – | inactive | – | –
CC(=O)CCC(C)=O | – | inactive | inactive | inactive | inactive | inactive | inactive | inactive | inactive | inactive | inactive | inactive | inactive | inactive | – | – | – | inactive | inactive | –
CC1(C)[C@H](C=C(Cl)Cl)[C@@H]1C(=O)O[C@@H](C#N)c1cccc(Oc2ccccc2)c1 | inactive | – | inactive | – | inactive | inactive | inactive | inactive | inactive | – | 4.33 µM (active) | – | inactive | inactive | inactive | – | – | inactive | inactive | –
Cc1ccccc1CCl | – | inactive | inactive | inactive | inactive | inactive | inactive | inactive | inactive | – | inactive | inactive | inactive | inactive | inactive | – | – | – | inactive | –
Clc1ccc(C2(Cn3cncn3)CC(Br)CO2)c(Cl)c1 (stereo not drawn) | inactive | – | – | – | inactive | inactive | inactive | – | – | – | 24.2 µM (active) | – | – | – | inactive | – | – | – | – | –
COc1nn(CSP(=S)(OC)OC)c(=O)s1 | inactive | – | – | – | inactive | inactive | inactive | inactive | inactive | inactive | 54.5 µM (active) | – | inactive | – | inactive | – | – | – | – | –
CCOC(=O)[C@]1(c2ccccc2)Oc2ccccc2[C@@H]1N | inactive | – | inactive | – | inactive | inactive | inactive | inactive | inactive | inactive | – | – | inactive | – | inactive | – | – | – | inactive | –
